Source: PubChem BioAssay (NMMLSC)
RGS16-Gao HTS – modulates binding between human RGS16 and Galphao; bead-based flow cytometry RGS16-Galphao binding, fluorescence; actives lie on both sides; hit rate 0.38% among 220,000; binding response (% of control), % at 10 µM;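 note: Galphao activated by GDP with aluminum fluoride before binding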
RGS4-Gao reg – modulates binding of RGS4 to human Galphao; P09471; Multiplexed bead flow cytometry; actives lie on both sides; binding response (% of control), % at 10 µM; hit rate 0.33% among 220,000; in the data active = binding response below about 49% or above about 150%; inactive = in between;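 note: fluorescent Galphao activated with aluminum fluoride binding bead-coupled RGS4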
Target sequence (P09471 whole entry, looked up): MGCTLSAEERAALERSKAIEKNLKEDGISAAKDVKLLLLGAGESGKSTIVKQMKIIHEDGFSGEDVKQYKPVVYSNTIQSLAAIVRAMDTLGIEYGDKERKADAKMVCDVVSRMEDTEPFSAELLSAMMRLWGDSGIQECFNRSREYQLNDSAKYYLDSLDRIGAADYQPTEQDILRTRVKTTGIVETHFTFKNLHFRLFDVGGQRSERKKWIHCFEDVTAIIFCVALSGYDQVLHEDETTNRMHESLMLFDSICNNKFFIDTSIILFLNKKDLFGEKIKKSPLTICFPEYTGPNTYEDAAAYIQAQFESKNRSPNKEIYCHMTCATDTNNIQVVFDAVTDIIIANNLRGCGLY
RGS7-Gao – modulates binding of RGS7 to human Galphao | P09471 | Multiplexed bead flow cytometry; actives lie on both sides | binding response (% of control), % at 10 µM | hit rate 0.35% among 220,000 | AID 1439; in the data active = binding response below about 49% or above about 150%; inconclusive = no clear call, values can overlap the other calls; inactive = in between;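 note: fluorescent Galphao held in activated GDP-AlF4 state binding bead-coupled RGS7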
Avidin fluor – compound fluoresces at 488/530 nm on avidin beads. hit rate 0.38% among 220,000. compound fluorescence 488/530 nm, flow cytometry; stronger effect = higher value. fluorescence (KMESF) at 10 µM; in the data active = fluorescence above about 47
GSH bead fluor – compound fluoresces at 488/530 nm on GSH beads. fluorescence (KMESF) at 10 µM. GSH beads flow cytometry, compound fluorescence 488/530 nm; stronger effect = higher value. hit rate 0.25% among 190,000; in the data active = fluorescence above about 89;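 note: glutathione beads carrying GST-tagged Bcl family fusion proteins plus one bare bead set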
RGS8-Gao reg – regulators of human RGS8-Galphao interaction; P09471; multiplexed bead flow cytometry, RGS8-Galphao binding; actives lie on both sides; response (percent of control binding), % at 10 µM; hit rate 0.34% among 220,000; AID 1423; in the data active = response below about 60% or above about 140%; inactive = in between;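 note: Galphao activated as the GDP aluminium fluoride complex binding bead-coupled RGS8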
RGS4-Gao HTS – RGS4-Galphao interaction regulator (human); shares compounds with RGS16-Gao HTS; multiplexed bead flow cytometry, RGS–Galpha-o binding; RGS4–Galpha-o binding response, % at 10 µM; hit rate 99% among 1,600;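 note: fluorescently labeled Galpha-o bound to GDP with aluminium fluoride binding biotinylated RGS beads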
Target sequence (P09471 whole entry, looked up): as above
Target sequence (P49798 whole entry, looked up): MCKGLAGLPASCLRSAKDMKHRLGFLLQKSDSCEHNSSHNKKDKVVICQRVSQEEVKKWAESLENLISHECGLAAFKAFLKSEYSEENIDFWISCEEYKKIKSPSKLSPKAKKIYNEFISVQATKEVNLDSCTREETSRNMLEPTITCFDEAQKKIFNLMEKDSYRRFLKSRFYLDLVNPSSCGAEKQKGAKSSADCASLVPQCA
Avidin counter – counter-screen: compounds disrupting biotin binding to avidin beads; shares compounds with RGS16-Gao HTS; streptavidin beads, fluorescein-biotin binding, flow cytometry; inhibition, % at 10 µM; 1,700 tested, under 10 active; AID 1783;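 active = inhibition above 50%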;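 note: median green fluorescence of gated singlet beads compared with DMSO control wells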
RGS8-Gao single – RGS8-Galphao interaction regulation, single point confirmation; shares compounds with RGS16-Gao HTS; bead-based flow cytometry RGS8-Galphao binding, fluorescence; actives lie on both sides; binding response (% of control), % at 10 µM; hit rate 3% among 1,700; AID 1836; in the data active = binding response below about 72% or above about 130%; inactive = in between;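 note: Galphao activated as GDP AlF4 complex before binding bead RGS8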
RGS7-Gao single – confirmation of regulators of human RGS7-Galphao interaction; shares compounds with RGS16-Gao HTS; bead-based flow cytometry RGS7-Galphao binding; actives lie on both sides; response (percent of control binding), % at 10 µM; hit rate 7.8% among 1,700; in the data active = response below about 75% or above about 130%; inactive = in between;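 note: fluorescent Galphao activated with GDP and aluminum fluoride binding bead-coupled RGS7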
RGS16-Gao conf – confirmation of regulators of human RGS16-Galphao interaction | shares compounds with RGS16-Gao HTS | bead-based flow cytometry, RGS16-Galphao binding; actives lie on both sides | response (% of control binding), % at 10 µM | hit rate 4% among 1,700 | AID 1838; in the data active = response below about 74% or above about 130%; inactive = in between;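 note: Galphao activated as the GDP aluminium fluoride complex binding bead-coupled RGS16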
RGS4-Gao confirm – RGS4-Galphao interaction regulation, single point confirmation; shares compounds with RGS16-Gao HTS; RGS4-Galphao binding, multiplexed bead flow cytometry; actives lie on both sides; binding response (% of control), % at 10 µM; hit rate 4% among 1,700; AID 1840; in the data active = binding response below about 74% or above about 130%; inactive = in between
RGS19-Gao single – RGS19-Galphao interaction regulation, single point confirmation; shares compounds with RGS16-Gao HTS; AID 1841; hit rate 5% among 1,700; response (percent of control binding), % at 10 µM; bead-based flow cytometry RGS19-Galphao binding; actives lie on both sides; in the data active = response below about 50% or above about 160%; inactive = in between
A number is an active result; - = inactive; ? = inconclusive; . = not tested or not shown; [ ] = another dose, or the depositor's remark. An excerpt weighted towards active compounds, which were near 1.2% of everything screened. Unless noted, the rule behind the calls is not given here.

SMILES	RGS16-Gao HTS	RGS4-Gao reg	RGS7-Gao	Avidin fluor	GSH bead fluor	RGS8-Gao reg	Avidin counter	RGS8-Gao single	RGS7-Gao single	RGS16-Gao conf	RGS4-Gao confirm	RGS19-Gao single	others
COc1ccc(OC(=O)Nc2ccc([N+](=O)[O-])cc2OC)cc1	-	39	?	-	.	48	-	-	-	-	-	-
COC(=O)c1ccccc1NC(=O)c1ccc2c(c1)OCCO2	231.4[activator]	-	-	-	-	-	-	-	-	-	-	-	RGS4-Gao HTS=134.1
CCOC(=O)CCCc1c[nH]c2ccccc12	-	-	-	-	-	-	.	.	.	.	.	.
CC(C)CC(NC(=O)C(CC(C)C)NC(=O)OC(C)(C)C)C(=O)O (stereo unspecified)	.	.	.	.	-	.	-	-	-	-	-	-
CN(C)CCC(O)(c1ccccc1)c1ccccc1	-	-	-	-	-	-	.	.	.	.	.	.
O=C(NC(=S)NCCOCc1ccc(Cl)cc1)c1cccnc1	16	-	-	-	-	-	-	-	-	-	-	-	RGS4-Gao HTS=89
CCOC(=O)c1sc(-c2cccc(C(F)(F)F)c2)nc1O	-	-	?	-	.	-	-	-	-	-	-	-
O=C(CC(C(=O)N1CCc2ccccc21)n1ccnc1)NCc1ccccc1 (stereo unspecified)	-	-	-	-	-	143[activator]	-	-	-	-	-	-	RGS4-Gao HTS=115
CN(C)CCNC(=O)/C(=C/c1ccc(-c2ccc(Cl)cc2)o1)NC(=O)c1ccccc1	-	182.5[activator]	185.5[activator]	-	-	162.5[activator]	-	-	-	-	-	-
CCOC(=O)C1CCCN(c2c(N3CCN(c4cccc(Cl)c4)CC3)c(=O)c2=O)C1 (stereo unspecified)	15.9	28.8	18.3	-	-	29.5	-	-	-	-	-	-
Cc1csc(NC(=O)c2ccco2)n1	-	-	-	-	-	-	.	.	.	.	.	.
COc1ccc(Br)cc1S(=O)(=O)n1ccnc1C	-	-	-	-	-	-	.	.	.	.	.	.
CC(C)CC(NC(=O)c1ccccc1)C(=O)OCC(=O)Nc1ccc(Br)cn1 (stereo unspecified)	-	-	238[activator]	346	-	-	-	-	-	-	-	-	RGS4-Gao HTS=137
O=S(=O)(Nc1nc2ccccc2nc1NCC1CCCO1)c1cccc(Cl)c1 (stereo unspecified)	-	-	?	-	.	-	.	.	.	.	.	.
Cc1ccc(C)c(CN2CCNC2=O)c1	7.9	20	15	-	-	13	-	-	-	-	-	-
CCOc1ccc(NC(=O)N(CCC(C)C)C2CCN(C(C)=O)CC2)cc1	-	-	-	-	-	153.2[activator]	-	-	-	-	-	-	RGS4-Gao HTS=126.7
O=C1C(=Cc2ccc(Br)o2)C(=O)c2ccccc21	8.3	-	1.6	-	-	32	.	.	.	.	.	.	RGS4-Gao HTS=53
O=C(COC(=O)CCc1nc2ccccc2s1)NC(=O)NCc1ccco1	-	-	-	-	-	-	.	.	.	.	.	.
O=C(O)CC1(CC(=O)Nc2ccc(Oc3cccc(C(F)(F)F)c3)nc2)CCCC1	-	-	?	-	.	-	.	.	.	.	.	.
CCOC(=O)c1c(NC(=O)CSc2nc3ccccc3o2)sc(C(C)=O)c1C	-3.6	1.8	2.6	-	-	7.6	-	-	-	-	-	-
O=C(OCc1ccc(Cl)cc1)c1cnccn1	-	-	-	-	-	-	.	.	.	.	.	.
CCCC(CCC)C(=O)Nc1ccc2c(c1)N(C(=O)CN1CCN(C)CC1)c1ccccc1CC2	252.9[activator]	-	-	-	-	-	-	-	-	-	-	-	RGS4-Gao HTS=121.2
COc1ccc(-n2cc(CNCC3CC(=O)N(C4CC4)C3)c(-c3ccccc3Cl)n2)cc1 (stereo unspecified)	-	-	-	-	-	-	.	.	.	.	.	.
CC(C)N1CCC(=NNC(=O)c2ccc(Br)o2)CC1	-	-	-	-	-	-	.	.	.	.	.	.
CCN(CC)S(=O)(=O)c1cc(Cl)ccc1OC	-	-	-	-	-	-	.	.	.	.	.	.
SMILES	RGS16-Gao HTS	RGS4-Gao reg	RGS7-Gao	Avidin fluor	GSH bead fluor	RGS8-Gao reg	Avidin counter	RGS8-Gao single	RGS7-Gao single	RGS16-Gao conf	RGS4-Gao confirm	RGS19-Gao single	others
O=C(c1ccco1)N1CCN(S(=O)(=O)c2ccc(Cl)s2)CC1	.	.	.	.	-	.	-	-	-	-	-	-
Cc1cc(C)c2c(N)c(C(=O)NC3CCCC3)sc2n1	-	-	-	-	-	142.2[activator]	-	-	72.8	-	-	-	RGS4-Gao HTS=113.0
O=[N+]([O-])c1cc(S(=O)(=O)NC2=NCCCCC2)ccc1NCC1CCCCC1	-	-	-	-	-	-	.	.	.	.	.	.
CCCCC(C(=O)O)C(C)CC(=O)NNC(=O)c1ccco1 (stereo unspecified)	-	-	-	-	-	-	.	.	.	.	.	.
O=C(c1cnc2ccccc2n1)N1CCN(c2ccc(C(F)(F)F)cn2)CC1	-	-	?	-	.	-	.	.	.	.	.	.
CC1(C)COC2(OC1)C(=O)N(CN1CCOCC1)c1ccccc12	-	-	252[activator]	124	-	-	-	-	-	-	-	-	RGS4-Gao HTS=128
CC(C)(C)Nc1nc(Oc2ccc(=O)n(-c3ccccc3)n2)nc(N2CCOCC2)n1	.	.	.	.	-	.	-	-	-	-	-	-
N=C1S/C(=C\c2cccc3ccccc23)C(=O)N1c1ccc(F)cc1	-	-	-	-	-	-	.	.	.	.	.	.
O=C(COc1ccc(Cl)cc1Cl)OCC(=O)N1CCCc2ccccc21	-	-	-	-	-	-	.	.	.	.	.	.
O=C(N=Nc1ccc(NOC(=O)c2ccccc2Br)cc1)c1ccccc1O	-	-	?	-	-	-	.	.	.	.	.	.
Cc1ccc(NC(=O)c2ccc([N+](=O)[O-])cc2Cl)nc1	-	-	-	-	-	-	.	.	.	.	.	.
CCOc1ccc(CC(=O)Nc2ccc(NC(=O)c3ccco3)cc2)cc1OCC	16.4	27.9	20.2	-	-	22.9	-	-	-	-	-	-
O=C(O)C(Cc1c[nH]c2ccccc12)N1C(=O)c2ccccc2C1=O (stereo unspecified)	-	-	?	-	.	-	.	.	.	.	.	.
